TEAD-YAP block – TEAD-YAP interaction inhibition, primary screen, TEAD-YAP interaction inhibitor project, luminescence, HEK-TIYL cells; TEAD-Gal4/YAP UAS-luciferase luminescence; inhibition, % at 9.12 µM; 1.4% of 640,000 active; in the data active means inhibition above about 32%
MITF inh – MITF inhibitors, primary screen, biochemical, AlphaScreen, human; AlphaScreen MITF homodimerization, bead proximity signal; inhibition, % at 2.6 µM; 0.91% of 650,000 active; AID 1259374, 2018; in the data active means inhibition above about 50%
GPR151 ag – activators of human GPR151, primary screen, cell-based, PathHunter beta-arrestin, luminescence | G-protein coupled receptor 151 (Homo sapiens), Q8TDV0 | PathHunter beta-arrestin GPR151 cells | activation, % at 11.2 µM | 1% of 650,000 active | AID 1508602, 2020; in the data active means activation above about 4.9%
FBW7 act – FBW7 E3 ligase activators, primary screen, biochemical, AlphaScreen, human; AID 1259310, 2017; AlphaScreen FBW7–phospho-cyclin E peptide binding, activator screen; 0.13% of 650,000 active; F-box/WD repeat-containing protein 7 (Homo sapiens), Q969H0; normalized activity (activation), % at 26.1 µM; in the data active means normalized activity above about 1.9%;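 further: purified mutant Fbw7 with reduced substrate affinity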
Target sequence (Q969H0 whole entry, looked up): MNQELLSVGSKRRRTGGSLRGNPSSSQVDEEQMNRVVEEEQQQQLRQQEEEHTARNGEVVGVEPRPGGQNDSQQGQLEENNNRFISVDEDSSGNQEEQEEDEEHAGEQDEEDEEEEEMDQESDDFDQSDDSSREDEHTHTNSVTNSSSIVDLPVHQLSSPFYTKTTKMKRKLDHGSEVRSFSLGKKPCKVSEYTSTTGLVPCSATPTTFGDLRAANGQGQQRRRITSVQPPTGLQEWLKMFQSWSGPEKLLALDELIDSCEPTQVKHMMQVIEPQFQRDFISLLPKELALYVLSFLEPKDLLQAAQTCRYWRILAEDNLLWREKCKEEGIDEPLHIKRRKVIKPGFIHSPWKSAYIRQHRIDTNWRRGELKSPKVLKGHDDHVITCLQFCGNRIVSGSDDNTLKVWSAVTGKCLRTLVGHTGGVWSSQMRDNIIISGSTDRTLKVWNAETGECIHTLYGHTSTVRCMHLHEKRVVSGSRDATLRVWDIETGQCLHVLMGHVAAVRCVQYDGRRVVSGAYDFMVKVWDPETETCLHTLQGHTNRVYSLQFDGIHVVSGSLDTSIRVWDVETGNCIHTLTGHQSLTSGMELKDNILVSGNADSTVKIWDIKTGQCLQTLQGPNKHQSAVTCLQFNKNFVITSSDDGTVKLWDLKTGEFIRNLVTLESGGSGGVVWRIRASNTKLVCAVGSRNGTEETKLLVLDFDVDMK
Of the large screens only hits and unclear results are named; the others gave an inactive call. Rows were chosen to be rich in hits. Some 3.5% of all compounds tested hit in one or more screens of this group.

COc1ccccc1Nc1ncc(C(=O)NCCC(C)C)c2ccccc12	none
CN1/C(=C\C(C[N+](=O)[O-])c2ccc3c(c2)OCO3)C(C)(C)c2ccccc21 (stereo unspecified)	TEAD-YAP block 49
COc1ccc(/C=C/C(=O)NCCc2csc(-c3ccc(C)cc3)n2)cc1OC	none
COc1ccc(C(CC(=O)O)NC(=O)COc2cc(C)ccc2C)cc1OC (stereo unspecified)	FBW7 act 2.9
Cc1nc(NC(=O)c2cc3ccccc3o2)ccc1I	none
CCCSc1nnc(NC(=O)c2cccc(OC)c2)s1	none
Cc1[nH]c2ccccc2c1C(=O)/C(C#N)=C/c1ccc(N(C)CCO)cc1	TEAD-YAP block 38
CCCCOC(=O)c1c(N)n(CCO)c2nc3ccccc3nc12	none
CCCn1c(CCC(=O)NCc2ccc(Cl)cc2)nc2cccnc21	none
CN(C)C(=O)COc1cc(-c2ccnc(N)n2)ccc1NC(=O)C1COc2ccccc2C1 (stereo unspecified)	none
Cc1cc(C)cc(N2C(=O)c3ccccc3NC2c2ccc(Cl)cc2)c1 (stereo unspecified)	none
O=C(Nc1ccc(O)cc1)c1ccc(N2C(=O)c3cccc([N+](=O)[O-])c3C2=O)cc1	TEAD-YAP block 35
CC(C)c1ccc(NC(=O)C2C3C=CC4(O3)C2C(=O)N(CCN2CCOCC2)C4C(=O)NC2CCCCC2C)cc1 (stereo unspecified)	none
Cc1ccc(-c2ncn(-c3ccc(Nc4ncc5ccc(-c6cn[nH]c6C)cc5n4)cc3)n2)cn1	TEAD-YAP block 43
Cc1cccc(CSCc2nnc(NC(=O)Nc3ccccc3)s2)c1	none
COc1ccc(-c2nc(-c3cccs3)no2)cc1	TEAD-YAP block 74.6
COc1ccc(-n2nnnc2SCc2ccc(Cl)cc2)cc1	TEAD-YAP block 53.0
O=c1oc2ccccc2c(O)c1Cc1cc(Cl)c2cccnc2c1O	none
COc1ccc(C(=O)/C=c2\[nH]c(=O)/c(=C\c3ccsc3)s2)cc1	none
COc1cccc(CN(CCN(C)C)C(=O)c2cnc3cc(-c4cn[nH]c4)ccn23)c1	none
COc1ccc2cc(-c3nc(-c4ccccc4)no3)c(=O)oc2c1	TEAD-YAP block 59
Cc1ccc(S(=O)(=O)N2CCN(Cc3cccc(C)c3)CC2)cc1	none
O=C(Nc1ccc(-c2ccccc2)cc1)c1ccc(C(=O)Nc2ccc(-c3ccccc3)cc2)cc1	none
CCC(=O)Oc1ccc(C(=O)Nc2ccc(C)cc2Br)cc1	TEAD-YAP block 50.0
Cc1ccc(NC(=O)c2cccc(Br)c2)c(Br)c1	FBW7 act 2.5
Nc1c(C(=O)Nc2ccccc2)sc2nc3c(cc12)CCC3	none
COc1cccc(Cn2c(-c3nonc3N)nc3ccccc32)c1	TEAD-YAP block 38
COC(=O)c1cnc(N2CCCCCC2)c2ccccc12	none
CCOc1ccc(C(Nc2cc(C)ccn2)c2ccc3ccc(C)nc3c2O)cc1OCC (stereo unspecified)	none
O=C1NC(=O)N(c2ccc(F)cc2)C(=O)/C1=C/c1ccco1	MITF inh 72.7
CCOC(=O)c1c(NC(=O)C(C)Sc2nnc(CNC(=O)c3cccc(C)c3)n2C)sc2c1CCCC2 (stereo unspecified)	none
COc1cc(Cn2c(-c3nonc3N)nc3ccccc32)ccc1C	TEAD-YAP block 51
C=CCn1c(SCc2ccccc2Cl)nc2c1c(=O)[nH]c(=O)n2C	TEAD-YAP block 53
c1ccc(CN2CCC(N3CCN(C4CCN(Cc5ccccc5)CC4)CC3)CC2)cc1	none
Cc1ccccc1NC(=O)c1sc(NC(=O)/C=C/c2ccccc2)nc1C	TEAD-YAP block 49
c1ccc(CN2CCN(c3nc4nonc4nc3N3CCCCCC3)CC2)nc1	none
CCOC(=O)c1c(NC(=O)C(C)Sc2nnc(CNC(=O)c3cc(OC)cc(OC)c3)n2C2CCCCC2)sc2c1CCC2 (stereo unspecified)	none
COc1cc(Nc2nc(NC3CC3)c3ncn(-c4ccsc4)c3n2)cc(OC)c1OC	TEAD-YAP block 34
CC(C)(C)c1ccc(OCC(=O)Nc2ncn[nH]2)c(Br)c1	none
Cn1c(SCc2ccccc2)nnc1C1CCCN1C(=O)C1CCCO1 (stereo unspecified)	none
CC(=O)N1CCc2c(sc(NC(=O)/C=C/c3cccs3)c2C#N)C1	TEAD-YAP block 58
COc1cccc(N2C[C@@H]3C[C@@H](c4cnn(-c5ccccc5)c4)N4CCC[C@@]34C2=O)c1	TEAD-YAP block 37
COc1ccc(/C=C2\SC(=Nc3cccc(O)c3)NC2=O)cc1OC	TEAD-YAP block 43.4
Cc1ccc(NC(=O)c2cc(F)ccc2[N+](=O)[O-])cc1	TEAD-YAP block 52

Bioassay records deposited in PubChem by The Scripps Research Institute Molecular Screening Center.
